Assay results reported in PubChem BioAssay AID488890 (Southern Research Specialized Biocontainment Screening …, 2010).
About 1,300 (0.41%) of roughly 320,000 compounds were called active. Roughly 3% stayed inconclusive and do not appear here. The rule behind the calls is not given here. Only a sample is shown. Results with a measured potency or affinity are listed apart.

Test: growth inhibition of non-replicating M. tuberculosis (AID 488890);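 note: plate controls were DMSO cells for no effect and high antibiotic wells for full effect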
Settings: Mycobacterium tuberculosis non-replicating, at 25 µM, stronger effect = higher value

SMILES	inhibition [%]
COc1cccc(-c2nnc(-c3ccco3)o2)c1	65.8
Cc1cccc(Oc2ncnc(N)c2[N+](=O)[O-])c1C	29.9
Cc1ccccc1Oc1ncnc(N)c1[N+](=O)[O-]	6.54
Cc1ccccc1C(=O)NCC(=O)OCCCOC(=O)CNC(=O)c1ccccc1C	-9.69
O=C1CN(C(=O)CNCc2ccccc2Cl)c2ccccc2N1	9.45
Cc1ccc(-c2cc(-c3ccc(F)cc3)n[nH]2)c(O)c1	-3.72
CN(C)CCOC(=O)/C(=C/c1cn(C)c2ccccc12)NC(=O)c1ccccc1	-4.57
Cc1ccc(C(=O)CCS(=O)(=O)c2ccc(F)cc2)cc1	69.2
Cc1ccc(S(=O)(=O)CCC(=O)OCC(=O)c2ccc(C)c(C)c2)cc1	73.6
Cc1ccc(C)c(OCc2nnc(NC(=O)c3ccc4c(c3)OCO4)s2)c1	6.85
O=C1NC2(CCC3(CC2)OCCO3)NN1c1ccccc1	14.8
O=C1NC2(CCCCC2)NN1c1ccccc1	18.6
O=C(O)Cc1ccc(Oc2ncc(C(F)(F)F)cc2Cl)cc1	-16.8
Cc1cccc(-c2noc(CCCC(=O)Nc3cccnc3)n2)c1	32.7
O=C(CCCc1nc(-c2ccccc2)no1)Nc1cccnc1	34.2
O=[N+]([O-])c1ccc2ncnc(Nc3ccc4c(c3)OCCO4)c2c1	21.4
Cc1c(C(=O)OCc2ccc(F)cc2)sc2nc3n(c(=O)c12)CCC3	29.2
CCOC(=O)c1sc2nc3n(c(=O)c2c1C)CCC3	1.86
N#Cc1cc(N)ccc1Sc1ccccc1	9.77
COc1ccc(N2CCN(c3ccc(N)cc3C#N)CC2)cc1	-1.74
CS(=O)(=O)N(CC(=O)NCCC1=CCCCC1)c1ccc2c(c1)OCO2	-1.16
COc1ccc(-c2cc(C(=O)NCCN3CCOCC3)no2)cc1OC	-10.1
Cc1ccc2sc(N3CCN(C(=O)c4ccc([N+](=O)[O-])o4)CC3)nc2c1C	68.9
O=C(c1ccccc1)N1CCN(c2nc3ccc([N+](=O)[O-])cc3s2)CC1	24.5
CCCCC(=O)N1CCN(c2nc3ccc(F)cc3s2)CC1	50.8

SMILES	inhibition [%]
Cc1ccc(C)c2sc(N3CCN(C(=O)c4ccc([N+](=O)[O-])o4)CC3)nc12	77.8
Cc1ccc(OCCC(=O)OCC(=O)NCc2ccccc2)cc1	30.8
CC1(C(=O)CSc2ncn[nH]2)CCC(=O)O1 (centres undefined)	-3.75
O=C(NC1CC1)c1cc2ccccc2o1	6.17
O=C(NC1CCCCC1)c1cc2ccccc2cc1O	30.4
CC(NC(=O)Cn1cnnn1)C12CC3CC(CC(C3)C1)C2 (centres undefined)	2.51
CCn1cc(C(=O)NC(C)C2CC3CCC2C3)cn1 (centres undefined)	78.4
Cc1ccc(C2NC(=O)c3ccccc3O2)cc1 (centres undefined)	9.75
COc1ccc(NS(=O)(=O)c2ccc(N3CCCCC3)c(NC(=O)C(C)NC(N)=O)c2)cc1 (centres undefined)	17.6
CC/C(=N\NS(=O)(=O)c1ccc(C)cc1)c1ccco1	-13.4
COc1ccccc1OCCCCN1CCCCC1	7.51
COc1ccccc1OCCOCCN1CCCC1	-3.17
COc1ccc(CC(=O)NC(C)(C)C)cc1S(=O)(=O)N1CCOCC1	-3.56
COc1cc2c(cc1OC)CN(C(=O)c1ccc(OC)c([N+](=O)[O-])c1)CC2	2.12
O=C(c1ccccc1)N1CCN(C(=O)c2cc3ccccc3o2)CC1	-6.53
O=C(c1ccccc1[N+](=O)[O-])N1CCc2ccccc2C1	-4.71
O=C(c1ccc([N+](=O)[O-])o1)N1CCOCC1	15.5
CC(=O)N1CCN(C(=O)c2cc3ccccc3o2)CC1	2.82
COc1cc2c(cc1OC)CN(C(=O)c1ccc(Br)o1)CC2	-1.97
O=C(c1ccc([N+](=O)[O-])cc1)N1CCc2ccccc2C1	39.6
O=C(c1ccc([N+](=O)[O-])o1)N1CCCCCC1	56.6
O=C(COC(=O)c1cncc(Br)c1)NCC1CCCO1 (centres undefined)	4.18
N#Cc1ccc(S(=O)(=O)N2CCC(C(=O)Nc3cccc(C(=O)NC4CC4)c3)CC2)cc1	4.79
COC(=O)C1=C(C)N(C(C)C)C(=O)C1(NC(=O)C1CCCCC1)C(F)(F)F (centres undefined)	7.64
CCOc1ccc(C(NC(=O)CC)c2c(O)ccc3ccccc23)cc1 (centres undefined)	22.7

SMILES	inhibition [%]
COc1ccc(N2CCOCC2)c(NC(=O)c2cccs2)c1	-2.48
CN1C[C@H](C(=O)NC2(C)OC3(O)[C@@H]4CCCN4C(=O)[C@H](Cc4ccccc4)N3C2=O)CC2c3cccc4[nH]cc(c34)C[C@H]21 (some centres undefined)	12.4
CC1CCC(NC(=O)C2CC(O)CN2S(=O)(=O)c2ccc([N+](=O)[O-])cc2)CC1 (centres undefined)	11.1
O=C(Nc1ccccc1N1CCOCC1)c1ccc2ccccc2n1	32.1
CSCCC(NC(=O)c1ccco1)C(=O)N1CCC(C(N)=O)CC1 (centres undefined)	-11.5
COc1ccc(NC(=O)CN(C)C(=O)c2ccc3ccccc3n2)cc1	-6.38
O=C(Nc1cc(Cl)ncn1)c1ccccc1	5.29
CCN(CC(=O)Nc1cccc(OC)c1)CC(=O)Nc1ccc(C)cc1Cl	13.4
O=C(Nc1ccc(Cl)cc1)C1CCCCN1S(=O)(=O)c1ccccc1 (centres undefined)	10.3
Cc1cc(C)c(C)c(OCC(=O)O/N=C(\N)c2ccccn2)c1	13
CCOC(=O)c1cccc(-n2cccc2/C=C2\NC(=O)N(CC(=O)O)C2=O)c1	-4.64
CC(NC(=O)C1CCC(CNS(=O)(=O)c2ccccc2)CC1)c1ccc2c(c1)OCCO2 (centres undefined)	0.52
CC(=O)Nc1ccccc1Sc1ccccc1	-2.8
N#CCC(CNc1ncc(C(F)(F)F)cc1Cl)OC(=O)c1ccc(Cl)cc1 (centres undefined)	27
CC(C)(C)N(Cc1ccccc1)C(=O)COC(=O)c1ccc([N+](=O)[O-])o1	4
CN(Cc1ccccc1)C(=O)c1ccco1	14.6
Cc1cc(NC(=O)CSc2nncn2N)no1	-18
COCc1cc(=O)[nH]c(Nc2nc3ccc(C)cc3o2)n1	-3.8
COC(=O)Cc1cc(=O)[nH]c(Nc2nc3ccccc3o2)n1	69
COc1cc(C(=O)NCCCNc2nc3c(C)cc(C)cc3cc2C#N)cc(OC)c1OC	40.9
Cc1[nH]n(-c2ccccc2)c(=O)c1N=Nc1cccc(Cl)c1	1.75
Cc1[nH]n(-c2ccccc2)c(=O)c1N=Nc1ccc(Cl)cc1	22
COc1ccc(OC)c(C(=O)COC(=O)c2ccccc2O)c1	51.8
COc1ccccc1C(=O)COC(=O)c1ccccc1O	26.5
